Reference: PubChem BioAssay (Tox21)
Inconclusive results are not listed. Activity calls are given as the source filed them. Unless noted, calls come from the whole dose curve; as a rule, active = well fitted curve in the direction sought with a large enough effect in the repeat runs; inconclusive = weak or mixed curves; inactive = no such curve, though single readings can be large; an effect the other way counts as inactive or inconclusive.

What was measured:
[1] = qHTS assay to identify small molecule antagonists of the estrogen related receptor (ERR) signaling pathway from Tox21 library - cell viability counter screen (AID 1224834); note: nearly all actives have a fitted effect of over 30% in size
Procedure, shortened: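 Cytotoxicity of test substances is gauged in the same ERR cells used for the antagonist screen, after 17.5 h of compound treatment at 37 C, by CellTiter-Fluor fluorescence measured after 30 min.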

[2] = molecular target: Luciferin 4-monooxygenase (Photinus pyralis) (UniProt P08659); assay: qHTS assay to identify small molecule inhibitors of firefly luciferase (AID 1224835); note: nearly all actives have a fitted effect of over 25% in size
Procedure, shortened: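 Quantitative HTS format; KM concentrations of both substrates. Purified P. pyralis FLuc activity quantified from luminescence images.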

[3] = qHTS assay to identify small molecule agonists of the constitutive androstane receptor (CAR) signaling pathway - cell viability counter screen (AID 1224836); note: nearly all actives have a fitted effect of over 45% in size
Procedure, shortened: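 Viability read-out: CellTiter-Fluor fluorescence after 23 h compound exposure at 37 C/5% CO2 in double-stable HepG2-CYP2B6-hCAR cells, with PK11195 present at 0.75 uM final; compounds tested in 15-point titration.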

[4] = qHTS assay to identify small molecule antagonists of the constitutive androstane receptor (CAR) signaling pathway - cell viability counter screen (AID 1224837); note: nearly all actives have a fitted effect of over 45% in size
Procedure, shortened: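 Multiplexed cytotoxicity read-out for the CAR antagonist screen: double-stable HepG2-CYP2B6-hCAR cells co-treated with 50 nM CITCO (final) and compound over 15 concentrations, incubated 23 hr, then assessed by CellTiter-Fluor fluorescence.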

[5] = molecular target: Nuclear receptor subfamily 1 group I member 3 (Homo sapiens) (UniProt Q14994); assay: qHTS assay to identify small molecule antagonists of the constitutive androstane receptor (CAR) signaling pathway (AID 1224838); note: nearly all actives have a fitted effect of over 40% in size
Procedure, shortened: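 Compounds were titrated across 15 concentrations onto HepG2 cells double-stably expressing hCAR and a CYP2B6-2.2kb reporter, together with 50 nM CITCO (final). After 24 h at 37 C, luciferase activity was measured by luminescence.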

[6] = molecular target: Nuclear receptor subfamily 1 group I member 3 (Homo sapiens) (UniProt Q14994); assay: qHTS assay to identify small molecule agonists of the constitutive androstane receptor (CAR) signaling pathway (AID 1224839);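 note: HepG2 cells stably carrying human CAR and a CYP2B6 luciferase reporter; nearly all actives have a fitted effect of over 15% in size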
Procedure, shortened: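 Luminescence read-out (ONE-Glo, 30 min, room temperature) from double-stable HepG2-CYP2B6-hCAR cells exposed 24 h to 15-point compound series in presence of 0.75 uM PK11195 final.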

[7] = qHTS assay to identify small molecule antagonists of the estrogen related receptor signaling pathway with the pleiotropic PPARgamma coactivator (PGC) from Tox21 10K library - cell viability counter screen (AID 1224840; active = well fitted cell-killing curve with a large enough effect in the repeat runs, not every such curve was filed as active; note: nearly all actives have a fitted effect of over 40% in size)
Procedure, shortened: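 Step one, plate 2,000 PGC/ERR cells per well; step two, incubate 6 h at 37 C/5% CO2; step three, pin-transfer compounds; step four, incubate 17.5 h; step five, add CellTiter-Fluor and read fluorescence after 30 min.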

[8] = qHTS assay to identify small molecule antagonists of the estrogen related receptor signaling pathway with the pleiotropic PPARgamma coactivator (PGC) from Tox21 10K library (AID 1224841; call rule not given here; note: actives are mostly falling curves and most rising ones were filed inactive; nearly all actives have a fitted effect of over 50% in size)
Procedure, shortened: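 Antagonism in this quantitative HTS is taken from loss of luciferase signal in PGC/ERR cells. Cells (2,000/well) are treated with compounds in DMSO after a 6 h settling period and read by One-Glo luminescence after 18 h.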

[9] = qHTS assay to identify small molecule agonists of the estrogen related receptor signaling pathway with the pleiotropic PPARgamma coactivator (PGC) from Tox21 10K library (AID 1224842); note: nearly all actives have a fitted effect of over 15% in size
Procedure, shortened: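 PGC/ERR reporter cells (NTP line) were seeded 2,000 per well, rested 6 h at 37 C/5% CO2, then pin-dosed with compounds in DMSO for 18 h at 37 C; luciferase read by One-Glo luminescence after 30 min at room temperature.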

[10] = qHTS assay to identify small molecule agonists of the hypoxia (HIF-1) signaling pathway - cell viability counter screen (AID 1224844; calls by dose curve; note: nearly all actives have a fitted effect of over 50% in size)
Procedure, shortened: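 Tox21 10K compounds were added to HRE-bla ME-180 cells (0.5% dialyzed FBS) and incubated 17 hrs at 37C; ATP-based CellTiter-Glo luminescence then reported cell viability in the same wells.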

[11] = qHTS assay to identify small molecule agonists of H2AX (AID 1224845; active = well fitted activation curve with a large enough effect in the signal ratio in the repeat runs, not every such curve was filed as active; the % refers to the signal ratio)
Procedure, shortened: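 Wild-type CHO-K1 cells plated overnight, then exposed 3 hr at 37C to compounds at 15 concentrations (0.76% DMSO). Lysed, then HTRF anti-pH2AX(S139)-cryptate/anti-H2AX-d2 detection after 24 hr at room temperature; emissions 665 and 620 nm.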

[12] = qHTS assay to identify small molecule agonists of H2AX - cell viability counter screen (AID 1224847; calls by dose curve; note: top concentration of the series differs between compounds; nearly all actives have a fitted effect of over 30% in size)
Procedure, shortened: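 CHO-K1 wt, 1000 cells/well, o/n 37C; cpds 15 conc, 3 h 37C, 0.76% DMSO; CellTiter-Glo, 30 min RT, luminescence.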

[13] = qHTS assay to identify small molecule antagonists of the estrogen related receptor (ERR) signaling pathway from Tox21 library (AID 1224848); note: nearly all actives have a fitted effect of over 50% in size
Procedure, shortened: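 Screening used an ERR reporter line supplied by NTP, exposed for 18 h at 37 C to library compounds delivered in DMSO. Signal was luciferase luminescence developed with ONE-Glo at room temperature for 30 min.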

[14] = qHTS assay to identify small molecule agonists of the estrogen related receptor (ERR) signaling pathway from Tox21 library (AID 1224849; calls by dose curve; note: nearly all actives have a fitted effect of over 15% in size); settings: ERR reporter cell line, ONE-Glo luciferase, 18 h; at 92.4 µM (top of the series) unless noted
Procedure, shortened: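 Agonist signal is luciferase luminescence from an ERR reporter cell line treated 18 h at 37 C with DMSO-dissolved compounds, read 30 min after ONE-Glo addition at room temperature.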

[15] = qHTS RealTime-Glo MT Cell Viability Assay in HepG2 cells - 24 hour (AID 1224867); note: nearly all actives have a fitted effect of over 50% in size
Procedure, shortened: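 Tox21 10K library screened in qHTS format on HepG2 cells carrying RealTime-Glo reagents. Compounds were added after a 5 h preincubation, and the luminescent signal from continuous culture was measured repeatedly during 40 h treatment.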

[16] = qHTS RealTime-Glo MT Cell Viability Assay in HEK293 cells - 32 hour (AID 1224868)
Procedure, shortened: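 Luminescence generated by NanoLuc from substrate produced by living HEK293 cells served as the viability signal. Each value reflects the reading at its stated time point during continuous 40 h compound exposure at 37 C.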

[17] = A CellTox Green Cytotoxicity Assay to monitor cytotoxicity in HEK293 cells - 0 hour (AID 1224869); note: nearly all actives have a fitted effect of over 50% in size
Procedure, shortened: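 Cytotoxicity was tracked continuously in HEK293 cells by a DNA-binding dye excluded from viable cells. Compounds were transferred in DMSO 5 h after seeding; fluorescence was recorded at intervals up to 40 h.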

[18] = qHTS RealTime-Glo MT Cell Viability Assay in HepG2 cells - 40 hour (AID 1224870); note: nearly all actives have a fitted effect of over 50% in size
Procedure, shortened: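 HepG2 cells mixed with RealTime-Glo MT reagents (NanoLuc plus cell-permeant prosubstrate) were seeded at 600 cells/well, incubated 5 h at 37 C/5% CO2, then pinned with compounds in DMSO; nonlytic luminescence tracked viability during 40 h treatment.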

[19] = molecular target: Thyrotropin receptor (Homo sapiens) (UniProt P16473); assay: qHTS assay to identify small molecule agonists of the thyroid stimulating hormone receptor (TSHR) signaling pathway (AID 1224843; calls by dose curve; note: nearly all actives have a fitted effect of over 45% in size)
Procedure, shortened: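 Cell line HEK293 with TSHR; density 800/well. Exposure 30 min RT. Readout HTRF cAMP (cAMP-d2/anti-cAMP-cryptate), 1 h RT before reading.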

[20] = qHTS assay to identify small molecule agonists of the hypoxia (HIF-1) signaling pathway (AID 1224846; active = well fitted activation curve with a large enough effect in the signal ratio in the repeat runs, not every such curve was filed as active; the % refers to the signal ratio)
Procedure, shortened: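 Steps: seed ME-180 HRE-bla cells (2,000/well, 0.5% dialyzed FBS); incubate 5 hrs at 37C; pin-transfer compounds or DMSO; incubate 17 hrs; add LiveBLAzer B/G substrate CCF4-AM; measure reporter activation by FRET.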
% is set by controls: 0 for no effect and ±100 for the full control effect.

Chain of Thyrotropin receptor (Homo sapiens) (P16473 whole entry, looked up): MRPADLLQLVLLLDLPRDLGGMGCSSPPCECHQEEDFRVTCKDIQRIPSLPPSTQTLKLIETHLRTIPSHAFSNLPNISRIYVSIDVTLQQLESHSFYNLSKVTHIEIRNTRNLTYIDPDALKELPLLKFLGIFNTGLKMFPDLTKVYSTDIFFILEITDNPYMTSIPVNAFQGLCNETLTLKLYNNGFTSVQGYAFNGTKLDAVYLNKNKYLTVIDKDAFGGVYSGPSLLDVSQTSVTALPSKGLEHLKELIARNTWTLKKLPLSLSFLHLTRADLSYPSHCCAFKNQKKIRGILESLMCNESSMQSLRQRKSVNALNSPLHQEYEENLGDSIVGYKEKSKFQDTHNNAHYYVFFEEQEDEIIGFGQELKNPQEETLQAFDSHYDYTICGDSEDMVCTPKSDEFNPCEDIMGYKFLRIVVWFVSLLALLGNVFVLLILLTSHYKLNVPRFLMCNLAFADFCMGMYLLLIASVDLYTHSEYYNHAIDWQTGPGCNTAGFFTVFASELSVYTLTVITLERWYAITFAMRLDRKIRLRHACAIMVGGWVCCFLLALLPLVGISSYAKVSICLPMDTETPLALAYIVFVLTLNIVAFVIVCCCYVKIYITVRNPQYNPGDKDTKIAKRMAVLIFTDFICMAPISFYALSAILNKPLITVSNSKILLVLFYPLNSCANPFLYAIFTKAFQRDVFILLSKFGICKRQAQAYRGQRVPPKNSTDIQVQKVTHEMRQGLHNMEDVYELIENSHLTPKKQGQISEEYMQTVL
Chain of Luciferin 4-monooxygenase (Photinus pyralis) (P08659 whole entry, looked up): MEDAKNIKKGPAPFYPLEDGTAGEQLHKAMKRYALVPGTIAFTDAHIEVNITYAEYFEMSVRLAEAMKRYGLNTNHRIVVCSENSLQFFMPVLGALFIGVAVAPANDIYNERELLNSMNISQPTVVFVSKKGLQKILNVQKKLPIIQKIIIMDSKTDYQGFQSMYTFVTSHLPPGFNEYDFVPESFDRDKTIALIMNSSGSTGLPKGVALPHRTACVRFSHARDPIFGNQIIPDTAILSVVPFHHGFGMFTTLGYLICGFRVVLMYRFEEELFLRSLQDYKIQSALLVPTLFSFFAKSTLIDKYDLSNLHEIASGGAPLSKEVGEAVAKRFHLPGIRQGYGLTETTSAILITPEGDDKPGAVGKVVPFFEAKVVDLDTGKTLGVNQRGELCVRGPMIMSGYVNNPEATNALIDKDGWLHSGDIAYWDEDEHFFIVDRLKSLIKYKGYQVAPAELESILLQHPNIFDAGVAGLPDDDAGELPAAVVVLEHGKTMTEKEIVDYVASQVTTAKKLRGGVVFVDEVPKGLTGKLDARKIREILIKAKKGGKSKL
Chain of Nuclear receptor subfamily 1 group I member 3 (Homo sapiens) (Q14994 whole entry, looked up): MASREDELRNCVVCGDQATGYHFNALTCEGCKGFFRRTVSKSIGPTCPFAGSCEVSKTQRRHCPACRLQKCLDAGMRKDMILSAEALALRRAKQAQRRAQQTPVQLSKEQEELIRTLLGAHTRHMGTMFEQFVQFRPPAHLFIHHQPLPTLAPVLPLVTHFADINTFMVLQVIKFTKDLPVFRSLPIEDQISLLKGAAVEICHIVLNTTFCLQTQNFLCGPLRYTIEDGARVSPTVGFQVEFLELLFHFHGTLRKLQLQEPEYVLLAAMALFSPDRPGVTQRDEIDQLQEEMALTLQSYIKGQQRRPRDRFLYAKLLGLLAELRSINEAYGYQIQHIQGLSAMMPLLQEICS

CC1=C(CC(=O)O)c2cc(F)ccc2/C1=C\c1ccc(S(C)(=O)=O)cc1
inactive: Potency [1] | Potency [2] | Potency [3] | Potency [4] | Potency [5] | Potency [6] | Potency [7] | Potency [8] | Potency [9] | Potency [10] | Potency [11] | Potency [12] | Potency [13] | activity change, positive = activation [14] 5.91% [at 42.5 µM] | Potency [15] | Potency [16] | Potency [17] | Potency [18]

CC(C)(CO)[C@@H](O)C(=O)NCCC(=O)O
inactive: Potency [1] | Potency [2] | Potency [3] | Potency [4] | Potency [5] | Potency [6] | Potency [7] | Potency [8] | Potency [9] | Potency [10] | Potency [11] | Potency [12] | Potency [13] | activity change, positive = activation [14] 7.16% | Potency [15] | Potency [16] | Potency [17]

N#CSCC(=O)O
inactive: Potency [1] | Potency [2] | Potency [3] | Potency [4] | Potency [5] | Potency [6] | Potency [7] | Potency [8] | Potency [9] | Potency [19] | Potency [10] | Potency [11] | outcome [20] | Potency [12] | Potency [13] | activity change, positive = activation [14] 4.98% [at 42.5 µM] | Potency [15] | Potency [16] | Potency [17] | Potency [18]

CCOC(=O)C1CC(=O)C(=C(O)C2CC2)C(=O)C1 (stereo not given)
inactive: Potency [1] | Potency [2] | Potency [3] | Potency [4] | Potency [5] | Potency [6] | Potency [7] | Potency [8] | Potency [9] | Potency [10] | Potency [11] | outcome [20] | Potency [12] | Potency [13] | activity change, positive = activation [14] 6.54% | Potency [15] | Potency [16] | Potency [17] | Potency [18]

CCCCCCCCCC#N
inactive: Potency [1] | Potency [2] | Potency [3] | Potency [4] | Potency [5] | Potency [6] | Potency [7] | Potency [8] | Potency [9] | Potency [19] | Potency [10] | Potency [11] | outcome [20] | Potency [12] | Potency [13] | activity change, positive = activation [14] -15.2% | Potency [15] | Potency [16] | Potency [17] | Potency [18]

O=C(Cl)c1cccc([N+](=O)[O-])c1
inactive: Potency [1] | Potency [2] | Potency [3] | Potency [4] | Potency [5] | Potency [6] | Potency [7] | Potency [8] | Potency [9] | Potency [19] | Potency [10] | Potency [11] | outcome [20] | Potency [12] | Potency [13] | activity change, positive = activation [14] 0.643% | Potency [15] | Potency [16] | Potency [17] | Potency [18]

CCCN(CCC)C(=O)C(CCC(=O)O)NC(=O)c1ccccc1 (stereo not given)
inactive: Potency [1] | Potency [2] | Potency [3] | Potency [4] | Potency [5] | Potency [6] | Potency [7] | Potency [8] | Potency [9] | Potency [10] | Potency [11] | Potency [12] | Potency [13] | activity change, positive = activation [14] 0.999% [at 42.5 µM] | Potency [16] | Potency [17]
